Source: PubChem
ATXN2 expr inh – Primary qHTS for Inhibitors of ATXN expression. actives 0.72% (n = 360,000). Potency, µM (titrated, usually from 57 µM), actives largely listed as inhibitors. AID 1745845, 2022. HEK-293 ATXN2-luciferase reporter, luminescence, 24 h; also: nearly all actives have a fitted effect of over 55% in size
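ATXN2-luciferase reporter cells (luciferase flanked by upstream and downstream ATXN2 gene portions) were treated 24 h at 37 °C with compounds at up to 57 uM. SteadyGlo luminescence gave expression; GF-AFC fluorescence gave viability.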
ATXN viability – Viability Counterscreen for Primary qHTS for Inhibitors of ATXN expression | S2 cells (HEK-293 line with an ATXN2-luciferase reporter) viability, CellTiter-Fluor protease fluorescence, 24 h | Potency, µM (titrated, usually from 56.7 µM), actives largely listed as cytotoxic | actives 0.49% (n = 400,000); also: nearly all actives have a fitted effect of over 40% in size
IL1B secr inh – qHTS for Inhibitors of Inflammasome Signaling: IL-1-beta AlphaLISA Primary Screen; THP-1 LPS/ATP IL-1B secretion, AlphaLISA, 16 h; active compounds read low; activity change, % at 57.5 µM; actives 4.7% (n = 360,000); in the data active = activity change below about -50%; inconclusive = mostly about -30% to -49%
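Secreted IL-1B measured by AlphaLISA bead assay after 16 h compound exposure of THP-1 cells; compounds (final up to 57.5 uM) added 1 h before LPS (250 ng/mL) and ATP (1.25 mM) stimulation; lower signal means less secretion.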
D3 antag – qHTS of D3 Dopamine Receptor Antagonist: qHTS; max response, negative = inhibition, %; actives 2.5% (n = 360,000); D3R cells, DiscoveRx beta-arrestin luminescence, antagonist mode; active compounds read low; in the data active = max response below about -50%; inconclusive = no clear call, values can overlap the other calls
Target sequence (P35462 whole entry, looked up): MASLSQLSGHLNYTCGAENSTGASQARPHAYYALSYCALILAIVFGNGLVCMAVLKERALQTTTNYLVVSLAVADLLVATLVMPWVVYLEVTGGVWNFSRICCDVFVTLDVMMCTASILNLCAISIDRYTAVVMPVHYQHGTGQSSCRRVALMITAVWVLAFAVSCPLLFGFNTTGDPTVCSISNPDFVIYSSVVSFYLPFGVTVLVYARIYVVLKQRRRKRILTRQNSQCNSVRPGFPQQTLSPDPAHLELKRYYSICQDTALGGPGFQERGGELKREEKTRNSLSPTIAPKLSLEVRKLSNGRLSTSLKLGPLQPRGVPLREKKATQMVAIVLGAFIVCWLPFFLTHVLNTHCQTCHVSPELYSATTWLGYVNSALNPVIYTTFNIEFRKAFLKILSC
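Cells expressing the human receptor were seeded at 1500 cells/well, incubated overnight at 37 degrees C in 5% CO2, then exposed to library compounds with dopamine controls for 90 minutes at 37 degrees C before luminescent detection.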
a7 integrin act – qHTS for Activators of Integrin-Mediated Alleviation for Muscular Dystrophy; alpha7betagal myoblasts, beta-gal FDG fluorescence, 48 h; Potency, µM (titrated, usually from 38.3 µM), actives largely listed as activators; actives 0.064% (n = 350,000); AID 624291, 2012; also: nearly all actives have a fitted effect of over 60% in size
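Alpha7betagal+/- myoblasts (passage 13) were plated 16-24 hr, then exposed to compounds (1:260 dilution of DMSO stock) for 48 hours at 37C. After MPER lysis, β-galactosidase reporter activity was read as FDG fluorescence (ex 480/em 540) after 30 minutes.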
D3 ag – qHTS of D3 Dopamine Receptor Agonist: qHTS; D(3) dopamine receptor (Homo sapiens), P35462; D3R DiscoveRx beta-arrestin cells, luminescence, 90 min; max activation, %; actives 0.58% (n = 410,000); AID 652048, 2013; in the data active = max activation above about 30%
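Agonist mode: compounds and dopamine controls were applied to plated cells for 90 min at 37 degrees C after an overnight attachment at 1500 cells/well. Luminescent read-out followed 30 - 60 minutes at room temperature with DiscoveRx detection reagent.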
Of the large screens only hits and unclear results are named; the others gave an inactive call; ! = not active in a repeat. Shown are actives, neighbours in structure and some others; about 7% of the full set was active somewhere. Unless noted, calls follow the shape of the dose curve; as a rule, active = well fitted curve in the direction sought with a large enough effect; inconclusive = small, poorly fitted or top-dose-only effect, or another doubt; inactive = no such curve, though single readings can be large; an effect the other way counts as inactive or inconclusive.

COCc1c(C(=O)N/N=C/c2c[nH]c3ccccc23)nnn1-c1nonc1N	none (no result: ATXN viability)
COc1ccc(CNC(=O)COc2ccc(S(=O)(=O)N3CCCCC3)cc2Cl)cc1	none
COc1ccc(N2CCN(C(=O)c3ccc(CNS(=O)(=O)c4cccc(OC)c4)cc3)CC2)cc1	IL1B secr inh -84
Cc1ccc(S(=O)(=O)NCCCN2CCOCC2)cc1C	D3 antag -67
COc1ccc(-c2cc(C(=O)N3CCN(c4ccccc4OC)CC3)no2)cc1	none
COc1ccc(CNC(=O)C(c2ccco2)N(C(=O)c2snc(C(N)=O)c2N)c2ccccc2OC)cc1 (centres undefined)	IL1B secr inh inconclusive
CCNC(=O)c1cc2c(-c3cc(OCCN4CCCC4)c(Cl)cc3Cl)nc(N)nc2s1	ATXN2 expr inh 1.37µM (no result: ATXN viability, IL1B secr inh, D3 antag, a7 integrin act, D3 ag)
O=C(/C=C/c1ccc(Cl)c([N+](=O)[O-])c1)Nc1cccnc1	IL1B secr inh -53
C=CCN1C2CCCC1CC(NC(=O)Nc1cccc(C(C)=O)c1)C2 (centres undefined)	IL1B secr inh inconclusive
O=C(CN1CCCCCC1)Nc1cccc(Br)c1	none
CCC(C)(C)n1nnnc1C(c1ccncc1)N1CCC(Cc2ccccc2)CC1 (centres undefined)	none
CC(C)[C@H](NC(=O)C1CCN(S(=O)(=O)c2ccc(F)cc2)CC1)C(=O)NCc1ccco1	none
Cc1cc2c(OCC(O)CNC3CCCCC3)cccc2[nH]1 (centres undefined)	IL1B secr inh inconclusive, D3 antag -59
O=C(NCC(c1ccco1)N1CCCC1)c1cccc(S(=O)(=O)N2CCCCC2)c1 (centres undefined)	none (no result: ATXN2 expr inh)
O=c1c2ccccc2ncn1Cc1cccc2ccccc12	IL1B secr inh -54.2
Cc1ccc(C)c(NC(=O)c2cc(C)nc3ccccc23)c1	none (no result: ATXN2 expr inh)
Cc1cccc(C)c1NC(=O)COC(=O)c1c2c(nc3ccccc13)/C(=C\c1ccc3c(c1)OCO3)CCC2	D3 antag -58, a7 integrin act inconclusive (no result: ATXN viability)
CCOC(=O)Nc1ccc2c3c(cccc13)-c1ccccc1-2	none (no result: ATXN viability)
Cc1nc2ccc(NC(=O)CSc3ccccc3)cc2s1	none
COc1cc(O)c(C(CCN2CCCC2)c2ccc(N(C)C)cc2)c(OC)c1 (centres undefined)	none
CCOC(=O)[C@]12CCC=C1N(Cc1ccco1)C(=O)[C@H](CC(=O)NCCc1ccccc1OC)C2	none (no result: a7 integrin act)
COc1cc([N+](=O)[O-])cc(/C=N/NC(=O)C(C)Nc2cccc3ccccc23)c1O (centres undefined)	ATXN2 expr inh 20µM, ATXN viability inconclusive, D3 antag -84
COC1CCCN(Cc2cn(C)nc2-c2ccc(Oc3ccccc3)cc2)C1 (centres undefined)	IL1B secr inh inconclusive, D3 antag -52, a7 integrin act inconclusive
Cc1nc2ccccc2c2oc(C(=O)NCCCN3CC(C)CC(C)C3)cc12 (centres undefined)	D3 antag -65
Cn1c(N)c(C(=O)CCl)c(=O)n(Cc2ccccc2)c1=O	IL1B secr inh -97
CN(C(=O)COc1ccccc1C(=O)NCc1ccccc1)C1CCS(=O)(=O)C1 (centres undefined)	none
CCOc1ccccc1NC(=O)CCCc1nc2ccccc2c(=O)[nH]1	ATXN2 expr inh 20µM
CCCNC(=O)c1ccc2c(=O)c(O)c(C)[nH]c2c1	D3 ag 32.8
Cc1ccc(C(=O)N2CCN(c3ccc(NC(=S)NC(=O)c4cccs4)cc3)CC2)cc1	ATXN2 expr inh inconclusive, IL1B secr inh -55
CCOC(=O)C1CCCN(C(=O)c2cc3c(C)nc4ccccc4c3o2)C1 (centres undefined)	D3 ag 38
Clc1ccc2c(c1)c1cc(Cl)ccc1n2CN1CCOCC1	none
CCC(=O)N1CCN(c2ccc(NC(=O)c3ccc(Br)o3)cc2)CC1	ATXN viability inconclusive, IL1B secr inh -56.5, a7 integrin act inconclusive (no result: ATXN2 expr inh)
COc1ccc(/C=N/NC(=O)c2ccn[nH]2)cc1COc1ccc(Cl)cc1Cl	IL1B secr inh -79
Cc1ccc(NC(=O)c2cc(S(=O)(=O)Nc3ccc(C)cc3)cs2)cc1	IL1B secr inh -78, D3 antag inconclusive
COc1ccc(/C=N/NC(=O)CCSc2nc3ccccc3s2)cc1OC	none
CNC(=O)c1ccc(-c2nc(-c3ccccc3)cs2)cc1	none
c1cnc2c(c1)ccc1cccnc12	ATXN2 expr inh 5.6µM!, ATXN viability inconclusive, D3 antag -76
Cc1ccccc1Nc1ncnc2c1cnn2-c1ccccc1	IL1B secr inh -62.3
CCOC(=O)c1nnc(-c2ccccc2)nc1Oc1ccc(Cl)cc1	ATXN2 expr inh inconclusive, ATXN viability inconclusive, IL1B secr inh -71
Cc1ncc([N+](=O)[O-])n1CC(=O)Nc1ccc(OC(F)(F)Cl)cc1	none
COc1ccc(-n2nc([N+](=O)[O-])c(=NCCc3ccc(C)cc3)n2O)cc1	none
O=C(O)CC/C(=N\Nc1ccc(S(=O)(=O)N2CCOCC2)cc1[N+](=O)[O-])c1cccs1	ATXN viability inconclusive, D3 antag -62
CN(C)c1nc(Nc2ccc(F)cc2)nc(Oc2ccc(F)cc2)n1	none (no result: ATXN2 expr inh)
COC(=O)[C@H](C)NC(=O)NCc1ccccc1	none
CCCCN(C=O)c1c(CC)nc2ccc(C(=O)NCc3ccccc3OC)cn12	ATXN viability inconclusive, D3 antag -50.8 (no result: a7 integrin act)
CCOc1ccc(Nc2cc(C)nc3ccc(C)cc23)cc1	ATXN viability inconclusive, IL1B secr inh -88.3, a7 integrin act inconclusive
Cc1ccc(C2=NN(C(=O)CCl)C(c3ccco3)C2)o1 (centres undefined)	ATXN2 expr inh inconclusive, ATXN viability inconclusive, IL1B secr inh -94.5
Cc1cc(Cl)c(S(=O)(=O)N2CCN(c3cccc(C)c3C)CC2)cc1OCC(N)=O	none (no result: ATXN2 expr inh, ATXN viability)
O=C(NC1CC2CCCC(C1)N2Cc1ccccc1)c1cccc(Cl)c1 (centres undefined)	ATXN viability inconclusive, D3 antag -76
C(=N\NC1=Nc2cccc3cccc1c23)/c1ccccc1	none
CC(C)Oc1ccc(C2CC(=O)N(Nc3ccc([N+](=O)[O-])cc3[N+](=O)[O-])C2=O)cc1 (centres undefined)	ATXN2 expr inh inconclusive, D3 antag -51
Cc1cc(Cl)ccc1NC(=O)CN1CCC(C(O)(c2ccccc2)c2ccccc2)CC1	IL1B secr inh -61, D3 antag -62
COc1ccc(CCN(C(=O)C(F)(F)F)C(C(=O)NC2CCCC2)c2cccs2)cc1OC (centres undefined)	none
COCc1cc(C)nc(SCC(=O)Nc2ccc(C)c(C)c2)c1C#N	none
CC1CCN(CC(=O)NNC(=O)c2cccc(Br)c2)CC1	D3 antag -50
COc1ccc(CC2(CO)CCN(C(C)Cc3ccc(Cl)cc3)CC2)cc1 (centres undefined)	IL1B secr inh -67, D3 antag inconclusive
CCOC(=O)C1=C(CC)Nc2ccccc2N=C1NC(=O)c1oc2ccccc2c1C	ATXN2 expr inh inconclusive, IL1B secr inh inconclusive
